Assay results from PubChem BioAssay (NCATS).
Records with an inconclusive call do not appear. Activity calls are given as the source filed them. Calls follow the shape of the dose curve; as a rule, active = well fitted inhibition curve with a large enough effect; inconclusive = small, poorly fitted or top-dose-only effect; inactive = flat fitted curve, though single readings scatter. Where a SMILES comes first, the peptide text is derived from it. [ ]: non-standard residue; d: D form. dPhe(4-Cl) = N[C@H](Cc1ccc(Cl)cc1)C(=O)O; d2Nal = N[C@H](Cc1ccc2ccccc2c1)C(=O)O; dCit = NC(=O)NCCC[C@@H](N)C(=O)O; d3Pal = N[C@H](Cc1cccnc1)C(=O)O

Experiment: P-glycoprotein substrates identified in KB-8-5-11 adenocarcinoma cell line, qHTS therapeutic library screen (AID 1346987); also: nearly all actives have a fitted effect of over 65% in size
Conditions: KB-8-5-11 (P-gp overexpressing) viability, CellTiter-Glo, 72 h; series mostly up to 44.5 µM; activity change, negative = cytotoxicity: at the top concentration
In short: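 KB-8-5-11, a colchicine-selected P-gp-overexpressing KB-3-1 subline, was grown without colchicine for the assay. Cells were seeded at 500 cells/well, dosed in concentration-response and incubated 72 h at 37 degree C, 5% CO2. Viability was read by CellTiter-Glo luminescence.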
% is scaled to controls: 0 for no effect and ±100 for the full control effect; potency is read from the fitted curve at half-maximal effect.

Compound | Potency | activity change, negative = cytotoxicity | outcome
COc1cc(C(=O)NC2CCN(C)CC2)c(F)cc1Nc1ncc2c(n1)N(C1CCCC1)CC(F)(F)C(=O)N2C | 0.0517 µM (active) | – | –
Clc1cc2c(NC3CCCC3)nnc(-c3ccncc3)c2cc1Cl | – | -18.6% [at 17.3 µM] (inactive) | –
CCCCOC(=O)NC(=O)C1c2ccccc2Oc2ccccc21 | – | 1.24% (inactive) | –
CCc1c(C)nc2c(-c3cnn(-c4cc(CO)ccn4)c3)c[nH]n2c1=O | – | 8.59% (inactive) | –
C[C@@H]1O[C@@H](O[C@H]2[C@H](OC(=O)[C@]34CCC(C)(C)C[C@H]3C3=CCC5[C@@]6(C)C[C@H](O)[C@H](O[C@@H]7O[C@H](CO)[C@@H](O[C@H]8OC[C@](O)(CO)[C@H]8O)[C@H](O)[C@H]7O)[C@@](C)(CO)C6[C@H](O)C[C@@]5(C)[C@]3(C)C[C@H]4O)OC[C@H](O)[C@@H]2O)[C@H](O)[C@H](O)[C@H]1O[C@@H]1OC[C@@H](O)[C@H](O[C@@H]2OC[C@](O)(CO)[C@H]2O)[C@H]1O (some centres undefined) | – | 9.78% [at 9.29 µM] (inactive) | –
COc1cc(C)c(C(=O)Oc2cc(C)c(C(=O)Oc3cc(C)c(C(=O)NC(C)C(=O)O)c(O)c3)c(O[C@@H]3O[C@H](CO)[C@@H](O)[C@H](O)[C@H]3OC(C)=O)c2)c(OC)c1 (some centres undefined) | – | 9.86% [at 17.3 µM] (inactive) | –
COC(=O)C1=CO[C@@H](O[C@@H]2O[C@H](CO)[C@@H](O)[C@H](O)[C@H]2O)[C@H]2[C@@H]1CC(OC)O[C@@H]2C (some centres undefined) | – | – | inactive [at 17.3 µM]
CCC1=CC2CN(C1)Cc1c([nH]c3ccccc13)[C@@](C(=O)OC)(c1cc3c(cc1OC)N(C)[C@H]1[C@@](O)(C(=O)OC)[C@H](OC(C)=O)[C@]4(CC)C=CCN5CC[C@]31[C@@H]54)C2 (some centres undefined) | 7.09 µM (active) | – | –
CC1(C)CC2=C3C=CC4C5(C)CCC(O)C(C)(C)C5CCC4(C)C3(C)CCC2(C)C(O)C1 (centres undefined) | – | -3.24% [at 17.3 µM] (inactive) | –
COC(=O)C1=CO[C@@H](O[C@@H]2O[C@H](CO)[C@@H](O)[C@H](O)[C@H]2O)[C@@H]2C(CO)=CC[C@]12O | – | 1.51% [at 17.3 µM] (inactive) | –
COc1cc2c(cc1OC)[C@@H]1[C@H](O)[C@@H](OC)C=C3CCN(C2)[C@H]31 | 5.7 µM (active) | – | –
COc1ccc(C2=N[C@@H](c3ccc(Cl)cc3)[C@@H](c3ccc(Cl)cc3)N2C(=O)N2CCNC(=O)C2)c(OC(C)C)c1 | – | 4.25% (inactive) | –
COC(=O)C1(C)c2[nH]c3ccccc3c2CCN1C(=O)CCl (centres undefined) | 10.3 µM (active) | – | –
CC1CC(=O)C2=C(CCC3(O)C(O)c4c(O)cccc4C(=O)C23O)C1 (centres undefined) | – | 6.09% (inactive) | –
C=C(CO[C@@H]1O[C@H](CO[C@@H]2OC[C@](O)(CO)[C@H]2O)[C@@H](O)[C@H](O)[C@H]1O)C1Cc2cc(C(C)=O)ccc2O1 (some centres undefined) | – | 8.42% [at 17.3 µM] (inactive) | –
C[C@H]1O[C@@H](O[C@H]2CC[C@@]3(C)C(CC[C@]4(C)C3CC=C3C5CC(C)(C)CC[C@]5(C(=O)O)CC[C@]34C(=O)O)C2(C)C)[C@H](O)[C@@H](O)[C@@H]1O (some centres undefined) | – | 9.67% [at 17.3 µM] (inactive) | –
CN(C)C(=O)NC1CCC(CCN2CCN(c3cccc(Cl)c3Cl)CC2)CC1 (centres undefined) | – | -11.3% [at 9.29 µM] (inactive) | –
CC1=CCC2C(C)(C)CCC[C@]2(C)[C@@]12CC[C@](C)(CC(=O)O)O2 (some centres undefined) | – | -8.53% (inactive) | –
C/C=C(\C)C(=O)O[C@@H]1CC2[C@@H](CC=C3C[C@@H](O[C@H]4C[C@H](OC)[C@H](O[C@H]5C[C@H](OC)[C@H](O[C@@H]6O[C@H](C)[C@@H](O[C@H]7C[C@H](OC)[C@H](O[C@@H]8O[C@H](CO)[C@@H](O)[C@H](O)[C@H]8O)[C@@H](C)O7)[C@H](OC)[C@H]6O)[C@@H](C)O5)[C@@H](C)O4)CC[C@@]32C)[C@@]2(O)CC[C@H](C(C)=O)[C@@]12C (some centres undefined) | – | – | inactive [at 9.29 µM]
CC1COC2(OC3CC4C5CC(O[C@@H]6O[C@H](C)[C@@H](O[C@@H]7O[C@@H](C)[C@H](O)[C@@H](O)[C@H]7O)[C@H](O)[C@H]6O)C6CC(O)CCC6(C)C5CCC4(C)C3C2C)C(O)C1 (some centres undefined) | – | -1.08% [at 17.3 µM] (inactive) | –

Compound | Potency | activity change, negative = cytotoxicity | outcome
Cn1nnc(-c2ccc(-c3ccc(N4C[C@H](CO)OC4=O)cc3F)cn2)n1 | – | -10.6% (inactive) | –
C/C=C/c1cc(OC)c2c(c1)[C@@H](C)[C@@H](c1ccc(O)c(OC)c1)O2 | – | -9.55% (inactive) | –
CC(=O)N[C@@H](C(=O)O[C@H]1CCC(C)(C)[C@@H]2CCC3=C(COC3=O)[C@@]12C)C(C)C | – | -3.92% (inactive) | –
Cc1ccc(S(=O)(=O)Cc2nc(-c3ccc(C(=O)NCc4cccnc4)cc3)oc2C)cc1 | 0.058 µM (active) | – | –
C=C1CC[C@H]2[C@@](C)(CCC(O)[C@@]2(C)CO)[C@@H]1CCC1=CCOC1=O (some centres undefined) | – | -20% (inactive) | –
CC(=O)NCC(=O)N1C2CCC1c1cc(Nc3ncc(C(F)(F)F)c(NC4CCC4)n3)ccc12 (centres undefined) | 1.84 µM (active) | – | –
Nc1nc(Nc2ccc(S(N)(=O)=O)cc2)n(C(=S)Nc2c(F)cccc2F)n1 | 1.16 µM (active) | – | –
Cc1ccc(-c2c(C(=O)CF)n(CCCO)c3ncnc(N)c23)cc1 | – | – | inactive
COc1cc(/C=C/CO)cc(OC)c1O[C@@H]1O[C@H](CO[C@@H]2O[C@H](CO)[C@@H](O)[C@H](O)[C@H]2O)[C@@H](O)[C@H](O)[C@H]1O | – | 5.67% [at 17.3 µM] (inactive) | –
Cc1c(NC(=O)c2cc(C(N)=O)nc3cc(F)ccc23)c(C(F)(F)F)nn1Cc1ccc(C#N)cc1 | – | -6.76% [at 17.3 µM] (inactive) | –
c1ccc(N2CCN(CCc3nn[nH]n3)CC2)cc1 | – | -6.1% (inactive) | –
CCCNc1ccc2ncc(-c3ccc4[nH]ncc4c3)n2n1 | 3.66 µM (active) | – | –
CC(=O)NC1C(OC(C)(C)C2CCC3(C)C=C(C4CCC5C4(C)CC(O)C4OC(C(C)(C)O)CCC45C)CCC3O2)OC(CO)C(O)C1O (centres undefined) | – | 3.65% [at 17.3 µM] (inactive) | –
CC1=C(C(=O)O)/C(=C\CO[C@@H]2O[C@H](CO)[C@@H](O)[C@H](O)[C@H]2O)C(OC(=O)/C=C/c2ccc(O)cc2)C1 (some centres undefined) | – | – | inactive [at 17.3 µM]
O=C(O)C(O[C@@H]1O[C@H](CO[C@@H]2O[C@H](CO)[C@@H](O)[C@H](O)[C@H]2O)[C@@H](O)[C@H](O)[C@H]1O)c1ccccc1 (some centres undefined) | – | – | inactive [at 17.3 µM]
CC(=O)N[C@H](Cc1ccc2ccccc2c1)C(=O)N[C@H](Cc1ccc(Cl)cc1)C(=O)N[C@H](Cc1cccnc1)C(=O)N[C@@H](CO)C(=O)N[C@@H](Cc1ccc(O)cc1)C(=O)N[C@H](CCCNC(N)=O)C(=O)N[C@@H](CC(C)C)C(=O)N[C@@H](CCCN=C(N)N)C(=O)N1CCC[C@H]1C(=O)N[C@H](C)C(N)=O (Ac-[d2Nal][dPhe(4-Cl)][d3Pal]SY[dCit]LRP[dA]-NH2) | – | – | inactive [at 17.3 µM]
C[C@@H]1O[C@@H](O[C@@H]2[C@@H](O[C@@H]3O[C@@H](C)[C@H](O[C@@H]4OC[C@H](O)[C@H](O[C@@H]5OC[C@@H](O)[C@H](O)[C@H]5O)[C@H]4O)[C@@H](O[C@@H]4OC[C@](O)(CO)[C@H]4O)[C@H]3O)[C@H](OC(=O)[C@]34CCC(C)(C)C[C@H]3C3=CCC5[C@@]6(C)C[C@H](O)[C@H](O[C@@H]7O[C@H](CO[C@@H]8OC[C@H](O)[C@H](O)[C@H]8O)[C@@H](O)[C@H](O)[C@H]7O)C(C)(C)C6CC[C@@]5(C)[C@]3(C)C[C@H]4O)OC[C@H]2O)[C@H](O)[C@H](O)[C@H]1O (some centres undefined) | – | – | inactive [at 9.29 µM]
CC(=O)NC[C@H]1CN(c2ccc(N3CCN(C(=O)CO)CC3)c(F)c2)C(=O)O1 | – | -12.9% (inactive) | –
C=C1C(OC(C)=O)CCC2(C)CC3(OC)OC(=O)C(C)=C3CC12 (centres undefined) | – | -0.886% (inactive) | –
